In the library only some 0.52% were active in any assay of this set; here they are far more common.
Sa helicase inh: S. aureus DNA helicase inhibition; purified S. aureus helicase, fluorescence unwinding assay; inhibition, % (no concentration beside the values); 120,000 tested, 0.05% active; AID 485395; in the data active = inhibition above about 25%, passing the limit was not always enough;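 note: 0% = mean of negative control wells and 100% = mean of positive control wells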
Sa growth inh: blocks Staphylococcus aureus growth; S. aureus RN4220 growth, OD600, 20 h, 42 °C; active compounds read low; relative growth, % (concentration not given with the values); 170,000 tested, 0.53% active; AID 720641;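 active = relative growth at most 50% at the other temperature and 20+ points below 30 °C, or under 10% at both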
Active calls of the source: *.

Screening CC(C)(C)c1ccc(Cn2c(=N)n(CC(=O)c3ccco3)c3ccccc32)cc1 returned Sa helicase inh -42 and Sa growth inh -0.6*.
Screening CCN1CCN(CCC(=O)Nc2ccc(OC)cc2)CC1 returned Sa helicase inh -1 and Sa growth inh 94.
O=C1CN(/N=C/c2ccc([N+](=O)[O-])o2)C(=O)N1 was read as Sa growth inh 13.
For COc1cc2nc(N3CCN(c4cc(C)ccc4C)CC3)nc(N)c2cc1OC the results were Sa helicase inh -12 and Sa growth inh -0.7*.
`CCOC(=O)COc1ccc(C2NC(C(=O)O)CS2)cc1OC` (stereo not drawn) gave Sa helicase inh 1 and Sa growth inh 90.
For CC[C@H]1OC(=O)[C@H](C)[C@@H](O[C@H]2C[C@@](C)(OC)[C@@H](O)[C@H](C)O2)[C@H](C)[C@@H](O[C@@H]2O[C@H](C)C[C@H](N(C)C)[C@H]2O)[C@](C)(O)C[C@@H](C)C(=O)[C@H](C)[C@@H](O)[C@]1(C)O the results were Sa growth inh -0.9*.
CN(C)c1c[nH]c(=O)[nH]c1=O was read as Sa helicase inh 5 and Sa growth inh 96.
For O=C(OCC(=O)N1N=C2/C(=C/c3ccco3)CCCC2C1c1ccco1)c1ccccn1 (stereo not drawn) the results were Sa helicase inh 1 and Sa growth inh 106.
`Cc1nn(-c2ccccc2)c2[nH]cc(C(=O)Nc3ccccc3)c(=O)c12` gave Sa helicase inh 5 and Sa growth inh 8.8*.
Cc1ccc(N2C(N)=C(C#N)C(c3ccccc3)C3=C2CC(C)(C)CC3=O)cc1 (stereo not drawn) was read as Sa helicase inh 10 and Sa growth inh 92.
Screening O=C(CSc1ccc(S(=O)(=O)N2CCN(Cc3ccccc3)CC2)cn1)NC(=O)NC1CCCC1 returned Sa helicase inh 4 and Sa growth inh 100.
For COC(=O)c1ccc(OCC(O)CN2C(C)CCCC2C)cc1 (stereo not drawn) the results were Sa helicase inh -15.
CCOC(=O)C1CCN(c2c(C(=O)c3ccccc3)cnc3ccc(OC)cc23)CC1 was read as Sa helicase inh -19 and Sa growth inh 49.
Screening Cc1oc2c(c1C(=O)NCCCn1ccnc1)C(=O)c1ccccc1C2=O returned Sa helicase inh 34 and Sa growth inh -0.8*.
`CO/N=C(/C(=O)N[C@@H]1C(=O)N2C(C(=O)O)=C(COC(C)=O)CS[C@H]12)c1csc(N)n1` gave Sa growth inh 1.1*.
O=C(Oc1cccc2cccnc12)c1ccccc1F was read as Sa helicase inh 9 and Sa growth inh 0.8*.
COC(=O)C(Sc1c[nH]c2ccccc12)(C(F)(F)F)C(F)(F)F was read as Sa helicase inh 42 and Sa growth inh 0.0*.
Screening COc1cc2c(C#N)c(N3CCN(S(=O)(=O)c4ccccc4C(F)(F)F)CC3)nc(N)c2c(N)n1 returned Sa helicase inh -39 and Sa growth inh 97.
For Cc1ccc2c(Cl)cc(Cl)c(OCC(=O)Nc3c(F)cccc3F)c2n1 the results were Sa helicase inh -19 and Sa growth inh -0.2*.
`CCN1CCN(C(=O)Nc2ccc(OC)cc2)CC1` gave Sa helicase inh 13 and Sa growth inh 95.
For S=C1SCN(C2CCCCC2)CN1Cc1ccccc1 the results were Sa helicase inh 8 and Sa growth inh 79.
Screening Cc1ccc(C)n1-c1ccc(C(=O)OCc2nc3ccsc3c(=O)[nH]2)cc1 returned Sa helicase inh 1 and Sa growth inh 48*.
`Cc1ccc(CN(Cc2cccnc2)C(=O)Nc2ccccc2)cc1` gave Sa helicase inh 23 and Sa growth inh 92.
Screening CC(C)N(C(=O)NC(=O)Nc1cccc2ccccc12)S(C)(=O)=O returned Sa helicase inh 7 and Sa growth inh 106.
`COc1cccc(-c2nnc(NC(=O)c3ccc(S(=O)(=O)N(C)C)cc3)o2)c1` gave Sa helicase inh 1 and Sa growth inh 71.
CC(=O)Nc1cccc(N2C(=O)C=CC2=O)c1 was read as Sa helicase inh 8 and Sa growth inh 93.
Nc1nnc2c(Nc3ccccc3)nc3nonc3n12 was read as Sa helicase inh -1 and Sa growth inh 98.
CC(C)(C)NC(=S)Nc1cccc(C(F)(F)F)c1 was read as Sa helicase inh 3 and Sa growth inh 0.1*.
Screening S=C(NCCSc1ccc(Cl)cc1)Nc1cccc(Cl)c1 returned Sa helicase inh 12 and Sa growth inh 2.
`CCN1C=C/C(=C\c2cc[n+](CC)c3ccccc23)c2ccccc21` gave Sa helicase inh 82* and Sa growth inh 5.5*.
Screening Cc1ccc2oc(-c3ccccc3)cc(=O)c2c1 returned Sa growth inh 97.
O=c1[nH]c(=O)n(C2C[C@H](O)[C@@H](CO)O2)cc1C(F)(F)F (stereo partly drawn) was read as Sa growth inh 96.
`CCN(C(=O)CSc1nnc(C)s1)c1ccccc1` gave Sa helicase inh 7 and Sa growth inh 86.

Screens (PubChem)
